Data from PubChem BioAssay AID1347076 (National Center for Advancing Translational Sciences (NCATS), 2019).
Among all 400,000 compounds or so, about 13,000 (3.2%) were called active. Roughly 18% stayed inconclusive and do not appear here. The sample holds actives, similar compounds and a random draw of the others, so the mix is not that of the screen. Calls come from the whole dose curve; as a rule, active = well fitted cell-killing curve with a large enough effect; inconclusive = small, poorly fitted or top-dose-only effect, or effect the other way; inactive = flat fitted curve, though single readings scatter.

Test: qHTS assay for MDR1-selective chemotherapeutics: Primary screen using the drug-selected MDR subline cells KB-V1; note: nearly all actives have a fitted effect of over 60% in size
Conditions: KB-V1 MDR cells viability, CellTiter-Glo, 72 h; series mostly up to 46.1 µM; activity change, negative = cytotoxicity: at the top concentration
Method in brief: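 Following 72 h at 37 degrees C with compound, KB-V1 cell viability was read by CellTiter-Glo luminescence, medium being phenol-red-free DMEM plus 10% FBS; concentration-response parameters came from normalized, curve-fitted qHTS data.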
% is set by controls: 0 for no effect and ±100 for the full control effect; potency is the fitted concentration of half-maximal effect.

| Structure (SMILES) | activity change, negative = cytotoxicity | Potency |
| --- | --- | --- |
| COC(=O)c1cnn(-c2ccc(C(=O)Nc3ccc(OC(F)(F)F)cc3)cc2)c1N | 1.13% (inactive) | – |
| Cc1ccnc(N2CCC(C(=O)NC3CCCCCC3)CC2)n1 | – | 16.4 µM (active) |
| CCCc1nc2c3ccccc3ccn2c1Cc1ccccc1C(F)(F)F | 20.4% (inactive) | – |
| CCc1ccc(-c2nn(-c3ccccc3C)cc2C(=O)N2CCN(C3CCS(=O)(=O)C3)CC2)cc1 (stereo not drawn) | – | 14.6 µM (active) |
| CCCCCNC(=O)C1C(=O)Nc2ccccc2C(=O)N1C(C)(C)C (stereo not drawn) | -14.7% (inactive) | – |
| C=CCn1c(SCCOc2ccc(OC)cc2)nnc1C(NC(=O)c1ccc(OC)cc1)C(C)C (stereo not drawn) | – | 11.6 µM (active) |
| OC(CBr)CN1CCCCC1 (stereo not drawn) | 6.25% (inactive) | – |
| CC(C)(C)c1ccc(C(=O)C[N+]2(C)CCCc3ccccc32)cc1 (stereo not drawn) | 0.231% (inactive) | – |
| CC1=C(C(=O)N(C)C)CC(CC(=O)NCCN2CCOCC2)C(=O)N1Cc1ccccc1 (stereo not drawn) | -5.99% (inactive) | – |
| Cc1cccc(-n2ccnc2SCC(=O)Nc2cc(C(F)(F)F)ccc2Cl)c1 | -2.14% (inactive) | – |
| COC(=O)[C@@]1(Cc2ccc(F)cc2)[C@H]2c3cc(C(=O)N(C)C)n(CCc4c[nH]c5ccc(OC)cc45)c3C[C@H]2CN1C(=O)c1ccccc1 | – | 18.4 µM (active) |
| CCOc1ccccc1N(CC)C(=O)c1cc2ccc3cccnc3c2[nH]1 | -16.2% (inactive) | – |
| CCCCOc1ccc(CNC(=O)c2ccc3c(c2)N(C)C(=O)C2CCCCN32)cc1 (stereo not drawn) | 11.8% (inactive) | – |
| O=C1OCCOC2CCCc3oc(-c4ccccc4)c1c32 (stereo not drawn) | 29.6% (inactive) | – |
| O=C(CC1C(=O)N(c2ccccc2)C(=O)N1CCc1cccs1)Nc1ccc(F)cc1 (stereo not drawn) | -0.0357% (inactive) | – |
| N#CCCN(C(=S)Nc1ccc(Cl)c(Cl)c1)C1CCCCC1 | -15% (inactive) | – |
| Cc1cc([N+](=O)[O-])ccc1NC(=O)C1CCCO1 (stereo not drawn) | -0.842% (inactive) | – |
| O=C(COC(=O)c1ccccc1OCCOc1ccccc1)Nc1cccc(Br)c1 | 0% (inactive) | – |
| CCC(=O)N1c2ccccc2CC1C(=O)N1CCN(c2cccc(OC)c2)CC1 (stereo not drawn) | -2.51% (inactive) | – |
| Cc1ccc(-c2nc3cccc(C)n3c2Nc2ccc3c(c2)OCCO3)cc1 | -6.68% (inactive) | – |
| CCOC(=O)c1c(C)oc2ccc(OCC(=O)N(CC)CC)cc12 | 0% (inactive) | – |
| O=[N+]([O-])c1ccc(CN2CC(N3CC=CC3)CS2(=O)=O)cc1 (stereo not drawn) | -6.04% (inactive) | – |
| O=C(CSc1nc2cccc(F)c2c(=O)n1-c1ccccc1)Nc1ccc2c(c1)CCC2 | 9.88% (inactive) | – |
| Cn1c(-c2ccco2)nc2cc3ccccc3cc21 | – | 8.2 µM (active) |
| COc1ccc(NC(=O)COC(=O)C2COc3ccccc3O2)cc1 (stereo not drawn) | 18.6% (inactive) | – |
| CCCCNC(=O)Cn1c(SCc2cccc(Cl)c2)nc2ccncc21 | 24.9% (inactive) | – |
| CC1(C(=O)NCc2ccccc2)CSCC(=O)N1CCCn1ccnc1 (stereo not drawn) | -1.64% (inactive) | – |
| CCOC(=O)C1(C)CCCN(C(=O)c2cccc(Cl)c2)C1 (stereo not drawn) | -11.5% (inactive) | – |
